Where “and” joins values, the source holds several entries; their conditions need not be identical. Equal entries are not always repeated. Out of some 350,000 compounds screened, about 31,000 (8.9%) were called active. About 15% were inconclusive and are not listed. Calls follow the shape of the dose curve; as a rule, active = well fitted inhibition curve with a large enough effect; inconclusive = small, poorly fitted or top-dose-only effect; inactive = no such curve, though single readings can be large or run the other way. What follows is part of a selection rich in actives, with near analogues and random picks from the rest.
Biological target: Histone-lysine N-methyltransferase EHMT2 (Homo sapiens) (UniProt Q96KQ7)
Experiment: qHTS Assay for Inhibitors of Histone Lysine Methyltransferase G9a; also: nearly all actives have a fitted effect of over 75% in size
Settings: G9a H3K9 monomethylation, AlphaScreen, 2 h; series mostly up to 59 µM
In short: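 Methyltransferase reactions run at room temperature for 2 h (20 nM enzyme, 500 nM biotin-H3K9 peptide, 20 uM SAM) after a 15 min compound preincubation; product detected by AlphaScreen beads and anti-H3K9me1 antibody.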
% is scaled to controls: 0 for no effect and ±100 for the full control effect; potency is read from the fitted curve at half-maximal effect.

Histone-lysine N-methyltransferase EHMT2 (Homo sapiens), sequence (Q96KQ7 913-1193 limits assumed): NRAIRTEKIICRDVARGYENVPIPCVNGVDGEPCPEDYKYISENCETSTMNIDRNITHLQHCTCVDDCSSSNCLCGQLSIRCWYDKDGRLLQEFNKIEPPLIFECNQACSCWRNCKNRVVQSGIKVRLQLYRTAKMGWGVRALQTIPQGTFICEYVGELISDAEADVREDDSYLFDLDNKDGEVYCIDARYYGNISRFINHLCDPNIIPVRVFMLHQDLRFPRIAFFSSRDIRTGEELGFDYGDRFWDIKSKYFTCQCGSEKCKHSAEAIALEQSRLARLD

activity, negative = inhibition, inactive:
O=c1[nH]c(=O)c2nc3ccccc3nc2[nH]1 -3.42% [at 12.7 µM] and 46.4% [at 12.7 µM], Cn1c(SCC(=O)c2ccc(F)cc2)nnc1-c1ccccn1 -4.42% [at 102 µM], CCOc1ccc(CCNC(=O)COC(=O)C2CCN(c3ccc(C(F)(F)F)cn3)CC2)cc1OCC 4.55% [at 102 µM], Cc1ccc(C)c(C(=O)COC(=O)Cn2[nH]c(=O)c3ccccc3c2=O)c1 11.2% [at 12.7 µM], COc1ccc(CNC(=O)C(c2ccc(O)cc2)N(Cc2ccco2)C(=O)c2snc(C(N)=O)c2N)cc1 (configuration not stated) -40% [at 102 µM], COc1ccc(NC(=O)C2=CC(c3ccc(OC)c(OC)c3)=NS(=O)(=O)N2C)cc1 -137% [at 102 µM], COc1ccc(NC(=O)COC(=O)Cn2c(C)nc3ccccc32)cc1OC -1.35% [at 102 µM], COC(=O)c1cc(S(=O)(=O)NCC2CCN(Cc3ccc(Cl)cc3)CC2)cn1C 13.6% [at 102 µM], CC(C)=C1SC(N2CCN(c3cccc(C)c3)CC2)=NC1=O 10.3% [at 12.7 µM], CCOC(=O)N1CCN(CCC(=O)Nc2ccccc2)CC1 -0.171% [at 0.501 µM], N#Cc1cccc(NC(=O)C2CCCN(C(=O)c3ccc(Cl)cc3)C2)c1 (configuration not stated) 10.9% [at 12.7 µM], C[C@H](NC(=O)OC(C)(C)C)c1nnc(SCC(N)=O)o1 0.361% [at 102 µM], CCN(CC)c1ccc(C(=O)NNC(=O)CCc2nc3ccccc3c(=O)[nH]2)cc1 34.4% [at 102 µM], CCOCc1c(C(=O)N2CCN(Cc3ccc(Br)s3)CC2)oc2ccccc12 16.1% [at 2.33 µM], CC(OC(=O)/C=C/c1ccccc1)C(=O)Nc1ccc(C(N)=O)cc1 (configuration not stated) 0.935% [at 12.7 µM], Cc1ccc(/C=N/NC(=O)Cn2ccc(C(F)(F)F)n2)o1 -9.13% [at 102 µM], CN(C)S(=O)(=O)c1cc(C(=O)Nc2ccn(C)n2)c(Cl)cc1Cl 19.1% [at 12.7 µM]

Potency, active:
Cc1cc(C)nc(Nc2n[nH]c(-c3ccccc3N)n2)n1 7.94 µM, COC(=O)CNc1nc(Cl)nc(N2CCC(C)CC2)n1 56.2 µM, CC[n+]1c(C)n(-c2ccccc2)c2ccc(NC(C)=O)cc21 14.1 µM, C=CCNC(=S)NNC(=O)COc1c(Cl)cc(Cl)cc1Cl 8.91 µM, Cc1cccc(C2c3[nH]c4ccccc4c3CCN2C(=O)c2cc(-c3cccn3C)n[nH]2)n1 (configuration not stated) 28.2 µM, CC(C)Oc1ccc(S(=O)(=O)N2CCOCC2)cc1NC(=O)C1CSC2(C)CCC(=O)N12 (configuration not stated) 44.7 µM, CN(C)CCCN(C(=O)c1ccc(S(=O)(=O)N2CCCCCC2)cc1)c1nc2cc3c(cc2s1)OCCO3 44.7 µM, NS(=O)(=O)c1ccc(NC(=S)NC(=O)c2cccnc2)cc1 50.1 µM, CCOC(=O)CSc1ccccn1 39.8 µM, COc1ccc(N2C(=O)CC(N3CCC(C(N)=O)CC3)C2=O)cc1 (configuration not stated) 14.1 µM, C[C@]1(C(=O)NCCc2c[nH]c3ccccc23)C=C[C@@H](Cc2ccccc2)N1C(=O)c1ccccc1 50.1 µM, C/C(CCC(=O)OC[C@H]1O[C@H](C#Cc2ccccc2)C=C[C@@H]1Oc1ccc(C)cc1)=N\OC[C@@H](O)[C@H]1O[C@@H]2OC(C)(C)O[C@@H]2[C@H]1O 50.1 µM, O=C1CC(c2ccccc2)=NN1c1ccc([N+](=O)[O-])cc1 39.8 µM, Cc1sc(NC(=O)C2=COCCO2)c(C#N)c1C 11.2 µM, O=C(CSc1cccc[n+]1[O-])c1ccc(-c2ccccc2)cc1 3.55 µM, Cc1cc(/C=C2/C(=N)N3C(=NC2=O)SN=C3S(C)(=O)=O)c(C)n1-c1ccccc1 35.5 µM, N#Cc1ccsc1NC(=O)CN1CCN(S(=O)(=O)c2cc(Cl)ccc2Cl)CC1 50.1 µM, COc1ccc(N=Cc2c(O)[nH]c3ccccc23)cc1OC 50.1 µM, CCn1ccnc1CN1CCCC(C(=O)c2ccc3c4c(cccc24)CC3)C1 (configuration not stated) 35.5 µM, Cc1cccc(NC(=O)c2cccc(C(=O)Nc3cccc(C)c3C)n2)c1C 50.1 µM, O=C(O)c1ccccc1NC(=S)NC(NC(=O)c1ccccc1[N+](=O)[O-])C(Cl)(Cl)Cl (configuration not stated) 12.6 µM, COC(=O)c1cccc(-n2[nH]nnc2=S)c1 8.91 µM

Potency, inactive:
COc1cc(C(=O)N2CCN(C(=O)COc3cccc(C)c3)CC2)cc(OC)c1OC, Cc1[nH]c2ccccc2c1/C=N\NC(=O)Cn1nnc(-c2ccccc2)n1, O=c1c([N+](=O)[O-])cc(C(F)(F)F)cn1Cc1cccc(Cl)c1, CCOc1ccccc1OCC(=O)Nc1ccccc1C(=O)NC1CC1, CC(NC(=O)c1cc2c(=O)n3ccccc3nc2n(C(C)C)c1=N)c1ccccc1 (configuration not stated), Cc1cc(C)c(NC(=O)CN2C(=O)c3cccnc3Oc3ccc(Cl)cc32)c(C)c1, CCN(C(=O)CSc1nnc(-c2ccc(OC(F)F)cc2)n1N)C1CCS(=O)(=O)C1 (configuration not stated), O=C1CN(C(=O)COc2c(Cl)cccc2Cl)c2ccccc2N1, Cc1ccc(CSc2nc3cccnc3n2Cc2ccc(C(=O)NC3CC3)cc2)cc1, Cc1cc(C)c(C#N)c(SCc2[nH]nc3c2C(c2ccccc2)C(C#N)=C(N)O3)n1 (configuration not stated), CCCCn1c(N)c(N(CCC(C)C)C(=O)COC(=O)c2cccnc2OCC)c(=O)[nH]c1=O, O=C(CNC(=O)c1cccnc1)N/N=C/c1cccnc1, CCCN1CCc2nc(N3CCN(C)CC3)ncc2C1, O=C(Nc1cc(S(=O)(=O)N2CCOCC2)ccc1OCC(F)(F)F)c1ccc(N2CCCC2=O)cc1, COc1ccccc1CN1CCC(CNC(=O)c2cnn(-c3cccc(Cl)c3)c2C2CCN(C(=O)OC(C)(C)C)CC2)CC1, CC(=O)c1ccc(NS(=O)(=O)c2ccc(-c3cc(C)no3)s2)cc1, CCN(CC)c1ccc(C2C(C(N)=O)=C(C)Nc3nc(SCc4ccccc4)nn32)cc1 (configuration not stated), NC(=O)c1cc(S(=O)(=O)NCCCc2ccco2)cs1, Cc1nnc(SCC(=O)NCc2ccccc2Cl)c2nn(-c3ccccc3)c(C)c12, CS(=O)(=O)c1ccc2nc(NC(=O)C3CCCCC3)sc2c1, COc1ccc(S(=O)(=O)Nc2cc3c(C(=O)OC(C)C)c(C)oc3c3ccccc23)cc1, COc1cc(CNCCSc2nnnn2C)ccc1OCc1ccc(Cl)cc1Cl, CN(CC(=O)NCc1cccnc1)S(=O)(=O)c1cc(Cl)ccc1Cl, CC(NC(=O)c1cc(Sc2ccc(F)cc2F)nc2ccccc12)c1ccccc1 (configuration not stated), COc1cccc(NC(=O)C(Sc2nnnn2C)c2ccccc2)c1 (configuration not stated), CCc1ccc(N(CC)C(=O)CCn2cnc3onc(-c4ccc(F)cc4)c3c2=O)cc1, Cc1ccc(S(=O)(=O)NCC(=O)N(CC(=O)NCC2CCCO2)c2cccc(F)c2)cc1 (configuration not stated), CCOC(=O)c1c(-c2ccccc2)oc2cc(Br)c(O)cc12, CC(NC(=O)c1ccc(S(=O)(=O)Nc2ccccc2)cc1)c1ccc(S(N)(=O)=O)cc1 (configuration not stated), CCOC(=O)c1oc2c(CN3CCN(C)CC3)c(O)ccc2c(=O)c1-c1ccc(Br)cc1, CC1CCN(S(=O)(=O)c2nnc(NC(=O)COc3ccccc3F)s2)CC1, Cc1ccc(Cl)cc1N(C)C(=O)C1CCCN(c2ncnc3onc(-c4ccc(F)cc4)c23)C1 (configuration not stated), O=c1onc(-c2c(F)cccc2F)n1-c1ccccc1Cl, CC(C)CCN(C(=O)Nc1ccc(Cl)c(Cl)c1)C(C)c1cccs1 (configuration not stated), CCC(Cc1ccccc1)NC(=O)C1CCCCC1 (configuration not stated), O=S(=O)(c1ccc(C2CCCCC2)cc1)N1CCN(c2ccc(Cl)c(Cl)c2)CC1, O=C(c1ccc(C(F)(F)F)cc1)N1CCC(c2nc(-c3ccc(S(=O)(=O)N4CCCC4)cc3)no2)CC1, COc1ccc(NC(=O)C2CCN(S(=O)(=O)c3ccc4[nH]c(=O)oc4c3)CC2)c(OC)c1, Cc1ccc(C)c(N2CCN(S(=O)(=O)c3ccc4c(c3)C(C(C)C)C(=O)N4)CC2)c1 (configuration not stated), Cc1ccc(CNC(=O)CSc2c3c(nc4cc(Cl)ccc24)CCCC3)cc1, O=C(O)c1ccc2c(c1)N(Cc1ccc(F)cc1)C(=O)c1ccccc1S2=O (configuration not stated), CCOC(=O)c1sc(NC(=O)CSc2nc3c(c(=O)n2-c2ccccc2)SCC3)c(C(=O)OCC)c1C, COC(=O)CN1C(=O)[C@H]2[C@@H](C3CC3)N3C(=O)CN(Cc4ccc(-c5ccccc5)cc4)C(=O)[C@@]3(Cc3ccccc3)[C@H]2C1=O, CCC1Oc2ccc(Cl)cc2N(CC(=O)O)C1=O (configuration not stated), CCOC(=O)C(C)n1cnc2c(nnn2-c2ccc(F)cc2)c1=O (configuration not stated), Cc1[nH]n(-c2cccc(Cl)c2)c(=O)c1-c1ccc(Cl)cc1, CC1CCN(c2ccc(-c3ccc(NC(=O)c4ccco4)cc3)nn2)CC1, Cc1nn(-c2ccc(N3CCCCC3)nn2)c(C)c1CCC(=O)NCc1ccccc1F, COC(=O)c1cccc(NC(=O)CSc2nc(C)cc(=O)[nH]2)c1, O=C(C[n+]1cc(-c2ccc(Cl)c(Cl)c2)n2c1CCC2)c1cccs1, Cn1c(SCC(=O)N2CCCCC2)nc2c(c1=O)SCC2, COc1ccc(-c2cc(C(=O)N3CCN(Cc4ccc5c(c4)OCO5)CC3)on2)cc1OC, O=C1N/C(=N\N=C\c2ccco2)SC1Cc1ccc(F)cc1 (configuration not stated), COC(=O)c1ccc(/C=N\n2c(C)nnc2C)cc1, Cc1ccnc(SCC(N)=O)n1, Cc1cc(NC(=O)CSc2ncc(C(=O)Nc3ccc(Cl)cc3)c(=O)n2C)no1, COc1cccc(CNC(=O)Cn2ncn3c(cc4ccccc43)c2=O)c1, O=C(Cn1cnc2c(oc3ccccc32)c1=O)Nc1ccc(OC(F)(F)F)cc1

Source: PubChem BioAssay AID504332 (National Center for Advancing Translational Sciences (NCATS), 2011)
